The record followed here is PubChem BioAssay (Tox21).

A short description of assay [1]: Caspase-3/7 induction in HepG2 cells by small molecules, qHTS assay (AID 1346978). Note: nearly all actives have a fitted effect of over 15% in size. Note: potency is the fitted concentration of half-maximal effect. In a few lines:
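Wild-type HepG2 cells (2,000/well) were settled 5 h at 37 C, 5% CO2, then exposed to compounds in DMSO for 17 h. Caspase-3/7 activity was read by luminescence 30 min after adding Caspase-Glo 3/7 reagent at room temperature.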

A short description of assay [2]: Caspase-3/7 induction in CHO-K1 cells by small molecules, qHTS cell viability counter screen (AID 1346979). Note: nearly all actives have a fitted effect of over 35% in size. Note: potency is the fitted concentration of half-maximal effect. The method in brief:
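In the same wells as the caspase read, viability of compound-treated wild-type CHO-K1 cells was assessed using CellTiter-Fluor, added after 16hr at 37C and measured by fluorescence following 1hr further incubation.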

Assay [3] can be described thus: Caspase-3/7 induction in HepG2 cells by small molecules, qHTS cell viability counter screen (AID 1346981). For activity change, negative = cytotoxicity: series mostly up to about 92 µM. Note: nearly all actives have a fitted effect of over 30% in size. Note: potency is the fitted concentration of half-maximal effect. In a few lines: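 Steps: seed 2,000 HepG2 cells per well; incubate 5 hr at 37 C; pin-add compounds in DMSO; incubate 16 hr; add CellTiter-Fluor; after 1 hr at 37 C and 5% CO2, read fluorescence.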
For assay [4], the target named is Nuclear receptor subfamily 1 group I member 2 (Homo sapiens) (UniProt O75469). The assay can be described thus: Human pregnane X receptor (PXR) small molecule agonists, qHTS assay (AID 1346982). Note: nearly all actives have a fitted effect of over 35% in size. Note: potency is the fitted concentration of half-maximal effect. In a few lines:
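Agonist mode qHTS: PXR-Luc HepG2 cells plated 5 hr before DMSO-dissolved compounds were pinned in, cultured 24 hr at 37 C, 5% CO2; ONE-Glo luminescence readout.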

Assay [5] has as its target Cytochrome P450 2D6 (Homo sapiens) (UniProt P10635). The assay can be described thus: Cytochrome P450 Family 2 Subfamily D Member 6 (CYP2D6) small molecule antagonists: luciferase reporter qHTS assay (AID 1671196). For activity change, negative = inhibition: series mostly up to about 120 µM. Note: nearly all actives have a fitted effect of over 50% in size. Note: potency is the fitted concentration of half-maximal effect. The method in brief:
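P450-Glo format: CYP2D6 converts a proluciferin substrate to luciferin in an NADPH-driven reaction lasting 1 h at room temperature. Light output, proportional to CYP2D6 activity, reflects interference by test chemicals.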

Assay [6] addresses Nuclear receptor subfamily 1 group I member 2 (Rattus norvegicus) (UniProt Q9R1A7). The assay can be described thus: Rat pregnane X receptor (rPXR) activation by small molecules, qHTS assay (AID 1346983). Note: nearly all actives have a fitted effect of over 20% in size. To be noted: rPXR luciferase reporter cells, One-Glo luminescence, 24 h; stronger effect = higher value. The method in brief: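 Cell-based rPXR luciferase reporter assay, 2,000 cells per well, rested 5hr at 37 C before compound addition in DMSO, then 24 hr at 37 C. One-Glo reagent was added and luminescence read after 30 min at room temperature.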

Assay [7] addresses Nuclear receptor subfamily 1 group I member 2 (Homo sapiens) (UniProt O75469). The assay is described as follows: Human pregnane X receptor (PXR) activation by small molecules, qHTS assay (AID 1346985). Note: nearly all actives have a fitted effect of over 40% in size. In a few lines: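 DPX-2 cells (HepG2 co-transfected with a PXR response element and a CYP3A4-promoter luciferase construct) were seeded at 2,000 per well, rested 5 hr at 37C, then exposed to DMSO-dissolved compounds for 24 hr. Activation was read as luciferase luminescence.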

Assay [8] deals with Cytochrome P450 2C19 (Homo sapiens) (UniProt P33261). The assay is described as follows: Cytochrome P450 Family 2 Subfamily C Member 19 (CYP2C19) small molecule antagonists: luciferase reporter qHTS assay (AID 1671197). For activity change, negative = inhibition: series mostly up to about 120 µM. Note: nearly all actives have a fitted effect of over 65% in size. Note: potency is the fitted concentration of half-maximal effect. In a few lines: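 Quantitative high-throughput screen of the Tox21 library using CYP2C19 with proluciferin substrate. Reaction: NADPH regeneration, 37C, 1 h, after 10 min compound preincubation at room temperature. Readout: luminescence.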
Sequence of Cytochrome P450 2C19 (Homo sapiens) (P33261 whole entry, looked up): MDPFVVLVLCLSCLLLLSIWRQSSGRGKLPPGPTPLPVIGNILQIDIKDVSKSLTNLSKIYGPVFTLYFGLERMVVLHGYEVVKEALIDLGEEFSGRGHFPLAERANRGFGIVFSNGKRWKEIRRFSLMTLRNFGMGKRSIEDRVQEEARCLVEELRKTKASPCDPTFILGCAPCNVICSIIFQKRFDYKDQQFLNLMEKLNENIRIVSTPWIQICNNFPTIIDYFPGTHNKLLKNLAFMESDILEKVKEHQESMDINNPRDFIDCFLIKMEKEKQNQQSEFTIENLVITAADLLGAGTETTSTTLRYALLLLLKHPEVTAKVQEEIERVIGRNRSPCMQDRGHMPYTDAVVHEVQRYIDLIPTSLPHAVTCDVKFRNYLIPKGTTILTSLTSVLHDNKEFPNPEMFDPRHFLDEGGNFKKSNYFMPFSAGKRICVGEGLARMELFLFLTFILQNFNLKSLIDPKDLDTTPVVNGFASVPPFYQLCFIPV

The nature of assay [9]: Caspase-3/7 induction in CHO-K1 cells by small molecules, qHTS assay (AID 1346980). Note: nearly all actives have a fitted effect of over 15% in size. Note: potency is the fitted concentration of half-maximal effect. In a few lines: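 Wild-type cells were seeded at 1,500 per well and settled 5 hr at 37 C, 5% CO2, then exposed to DMSO-dissolved compounds for 17 hr. Caspase-Glo 3/7 reagent was added, and luminescence was read after 30min at room temperature.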

SMILES strings stand for the structures. Where “and” joins values, the source holds several entries; their conditions need not be identical. Equal entries are not always repeated. Values without a mark were called inactive. Results filed as inconclusive are left out. Calls of active or inactive are those of the source. Calls come from the whole dose curve; as a rule, active = well fitted curve in the direction sought with a large enough effect in the repeat runs; inconclusive = weak or mixed curves; inactive = no such curve, though single readings can be large; an effect the other way counts as inactive or inconclusive.
% is set by controls: 0 for no effect and ±100 for the full control effect.

Sequence of Nuclear receptor subfamily 1 group I member 2 (Rattus norvegicus) (Q9R1A7 whole entry, looked up): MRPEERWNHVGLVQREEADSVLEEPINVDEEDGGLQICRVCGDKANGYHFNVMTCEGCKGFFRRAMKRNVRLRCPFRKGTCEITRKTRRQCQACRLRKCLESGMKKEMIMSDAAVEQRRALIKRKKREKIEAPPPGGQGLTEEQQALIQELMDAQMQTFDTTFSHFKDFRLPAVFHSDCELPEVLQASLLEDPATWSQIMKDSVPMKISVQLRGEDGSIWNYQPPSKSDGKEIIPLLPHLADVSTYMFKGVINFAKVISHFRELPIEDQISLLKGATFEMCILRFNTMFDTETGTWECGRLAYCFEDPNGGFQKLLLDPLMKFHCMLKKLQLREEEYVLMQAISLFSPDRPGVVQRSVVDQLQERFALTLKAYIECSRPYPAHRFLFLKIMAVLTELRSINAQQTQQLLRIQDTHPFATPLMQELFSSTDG
Sequence of Nuclear receptor subfamily 1 group I member 2 (Homo sapiens) (O75469 whole entry, looked up): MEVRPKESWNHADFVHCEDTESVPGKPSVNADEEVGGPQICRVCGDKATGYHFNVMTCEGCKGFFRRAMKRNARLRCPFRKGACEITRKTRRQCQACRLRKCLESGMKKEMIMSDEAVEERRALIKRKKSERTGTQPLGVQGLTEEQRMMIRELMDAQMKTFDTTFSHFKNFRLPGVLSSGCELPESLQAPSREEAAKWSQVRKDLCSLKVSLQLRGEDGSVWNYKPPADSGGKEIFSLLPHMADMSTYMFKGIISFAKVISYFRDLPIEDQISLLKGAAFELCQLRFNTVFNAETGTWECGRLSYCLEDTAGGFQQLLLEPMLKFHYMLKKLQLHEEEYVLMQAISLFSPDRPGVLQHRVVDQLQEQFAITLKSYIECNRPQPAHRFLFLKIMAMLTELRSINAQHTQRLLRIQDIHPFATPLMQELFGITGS
Sequence of Cytochrome P450 2D6 (Homo sapiens) (P10635 whole entry, looked up): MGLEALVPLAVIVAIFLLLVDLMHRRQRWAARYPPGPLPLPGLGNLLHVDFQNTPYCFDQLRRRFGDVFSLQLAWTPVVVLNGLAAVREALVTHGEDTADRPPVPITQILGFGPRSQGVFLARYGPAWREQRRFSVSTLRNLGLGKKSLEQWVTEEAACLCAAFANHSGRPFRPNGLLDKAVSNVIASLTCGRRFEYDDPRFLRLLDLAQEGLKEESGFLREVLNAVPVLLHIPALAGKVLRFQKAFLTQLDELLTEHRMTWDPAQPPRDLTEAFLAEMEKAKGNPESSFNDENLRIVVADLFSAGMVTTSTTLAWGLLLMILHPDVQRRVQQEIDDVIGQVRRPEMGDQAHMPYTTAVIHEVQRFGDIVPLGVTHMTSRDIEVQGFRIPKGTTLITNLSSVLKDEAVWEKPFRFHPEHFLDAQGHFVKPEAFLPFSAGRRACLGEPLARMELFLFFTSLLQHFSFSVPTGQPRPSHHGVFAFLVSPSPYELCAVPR

Turning to `S=c1nccc[nH]1`, the Potency result in [1], in assay [2], in [3] and in [4] was “inactive” each time. Besides, the Potency in [5] was 31.8 µM (active).
`CCCCCCCCCCCCCCCC[N+](C)(C)CC`: the Potency entry in [1], in assay [4], in assay [7] and in assay [8] was “inactive” each time. Further, the Potency is 43.4 µM (active) and 29.8 µM (active) in [2]; 61.3 µM (active) in assay [3]; 566 nM (active) and 871 nM (active) in assay [5]. The max activation in [6] was -22.3%.
Turning to `O=[N+]([O-])c1ccc(F)c(Cl)c1`, the Potency entry in assay [1], in assay [2], in assay [3] and in assay [4] was “inactive” in each case. Besides, the Potency in [8] is 79.9 µM (active).
With `COC(=O)C1=C(C)NC(C)=C(C(=O)OCCN2CCN(C(c3ccccc3)c3ccccc3)CC2)C1c1cccc([N+](=O)[O-])c1` (stereo unspecified), the Potency entry in [1], in assay [4] and in assay [7] was “inactive” throughout. Further, the figures for the Potency in assay [2], in assay [5] and in [8] were 21.1 µM (active), 2.75 µM (active) and 2.45 µM (active), respectively.
Consider `CC(=O)c1ccc(C(C)=O)cc1`, for which the Potency result in assay [1], in assay [2], in assay [3] and in assay [4] was “inactive” in each case. In [8], the Potency was 64.8 µM (active).
For the compound `Cc1c(C)c2c(c(C)c1O)CC[C@@](C)(CCC[C@H](C)CCC[C@H](C)CCCC(C)C)O2`, the Potency entry in assay [1], in assay [2], in [3] and in [4] was “inactive” each time.
On to `COc1cccc2c1C(=O)c1c(O)c3c(c(O)c1C2=O)C[C@@](O)(C(C)=O)C[C@@H]3O[C@H]1C[C@H](N)[C@H](O)[C@H](C)O1`, for which the Potency in assay [1] is 1.38 µM (active) and 1.33 µM (active); in assay [2], 21.8 µM (active) and 9.44 µM (active); in [9], 4.89 µM (active) and 6.68 µM (active). Besides, in assay [6], the max activation was -7.89%.
Consider `COc1c(C)c2c(c(O)c1C/C=C(\C)CCC(=O)OCCN1CCOCC1)C(=O)OC2`, for which the Potency entry in assay [1], in assay [9], in assay [7], in assay [5] and in assay [8] was “inactive” in each case. The Potency in assay [2] was 0.841 µM (active). For the same compound, in assay [6], the max activation is -3.72%.
`Cc1cc(C)c(/C=C2\C(=O)Nc3ccccc32)[nH]1`: the Potency result in assay [1], in [2], in assay [4] and in assay [5] was “inactive” in each case. The max activation in assay [6] was -0.232%. In assay [8], the Potency was 7.76 µM (active).
Turning to `COc1cc(C)ccc1O`, the Potency entry in assay [1], in assay [2], in assay [4] and in assay [5] was “inactive” each time.
Consider `CC[C@H](C)COC(=O)/C=C/c1ccc(N=Cc2ccc(OC)cc2)cc1`, for which, in [1], the Potency entry was “inactive”. The Potency in [2] is 61 µM (active); in [4], 30.6 µM (active); in assay [5], 70.9 µM (active); in assay [8], 0.893 µM (active).
As for `C#C[C@]1(OC(C)=O)CC[C@H]2[C@@H]3CCC4=C[C@@H](OC(C)=O)CC[C@@H]4[C@H]3CC[C@@]21C`, the Potency result in assay [1], in assay [3] and in [5] was “inactive” in each case. Further, the Potency was 33.5 µM (active) in assay [2], 29.8 µM (active) in assay [4] and 21.9 µM (active) in assay [8]. Further, in assay [6], the max activation was 3.89%.
Take `CC(C)CCCCCOC(=O)CCS`: the Potency entry in assay [1], in [2], in assay [3], in assay [4] and in assay [5] was “inactive” in each case.
Take `NC(=S)NC(N)=S`: the Potency entry in [1] and in assay [2] was “inactive” in each case. Besides, in assay [8], the Potency was 20 µM (active).
As for `CCOC(=O)Cn1cccc1-c1nc(-c2ccc(OC)cc2)c(-c2ccc(OC)cc2)s1`, the Potency entry in [1], in assay [2] and in assay [9] was “inactive” in each case. Also, the Potency in [8] was 3.89 µM (active).
Turning to `OC/C=C/CO`, the Potency result in assay [1], in [2], in assay [3], in [4] and in [8] was “inactive” throughout.
In the case of `CCCC(=O)OCOC(=O)C1=C(C)NC(C)=C(C(=O)OC)C1c1cccc(Cl)c1Cl` (stereo unspecified), the Potency entry in assay [1], in assay [2], in assay [9] and in [5] was “inactive” each time. For the same compound, the Potency in assay [8] was 1.74 µM (active).
On to `S=C([S-])NCCNC(=S)[S-].S=C([S-])NCCNC(=S)[S-].[Mn+2].[Zn+2]`, for which the Potency entry in [1], in assay [9] and in [3] was “inactive” in each case. Also, in [4], the Potency is 5.31 µM (active).
In the case of `O=c1[nH]c(=O)n([C@H]2C[C@H](O)[C@@H](CO)O2)cc1F`, the Potency entry in [1], in [2], in [3], in [5] and in [8] was “inactive” each time. Besides, the max activation in assay [6] was -2.43%.
Turning to `CC(=O)[C@H]1CC[C@H]2[C@@H]3CCC4=CC(=O)CC[C@]4(C)[C@H]3CC[C@]12C`, the Potency result in assay [1] and in assay [9] was “inactive” each time. Moreover, the Potency in assay [2] was 54.2 µM (active) and 48.6 µM (active); in assay [5], 15.8 µM (active) and 39.9 µM (active).
Consider `C[C@@H](O)[C@H](N)C(=O)O`, for which, in [1], the caspase activation is -1.24% [at 19 µM]. The activity change, negative = cytotoxicity in assay [2] was -0.658% [at 19 µM]; in assay [3] it was -2.32% [at 19 µM]. For the same compound, the activation in assay [4] was -12.7% [at 19 µM]. The max activation in assay [6] was -1.79%. Further, the Potency result in assay [7] was “inactive”. In addition, the activity change, negative = inhibition in assay [5] was -2.59% [at 23.6 µM].
With `OC1CCC(C2CCCCC2)CC1` (stereo unspecified), the Potency result in assay [1], in assay [2], in assay [3] and in assay [4] was “inactive” each time. Besides, the Potency in [5] is 39.9 µM (active).
For the compound `CCCCCCCC/C=C\CCCCCCCCN`, the Potency result in assay [1], in assay [2], in assay [4] and in assay [7] was “inactive” each time. In addition, the max activation in assay [6] is -1.07%. The Potency in assay [5] is 1.55 µM (active); in assay [8], 4.36 µM (active).
Regarding `COc1cccc(OC)c1C(=O)O`, the Potency entry in [1], in assay [2], in assay [3], in [4] and in assay [8] was “inactive” throughout.
Turning to `O=C(O)O`, in assay [1], the caspase activation is 0.0124% [at 8.39 µM]. For the same compound, the values for the activity change, negative = cytotoxicity in assay [2] and in assay [3] were 0.8% [at 8.39 µM] and -0.291% [at 8.39 µM], respectively. In addition, the activation in [4] is 4.39% [at 8.39 µM]. The activity change, negative = inhibition in assay [5] was -1.63% [at 10.5 µM]. Further, the Potency in assay [8] is 3.86 µM (active).
Consider `CCCCCc1ccc(Cl)cc1`, for which the Potency entry in assay [1], in assay [2], in assay [4] and in assay [5] was “inactive” throughout.
